Hit rate of the full screen: of about 310,000 compounds, about 14,000 (4.5%) showed an effect of 50% or more. Effects have a minus sign here. The sample holds strong results, similar compounds and a random draw of the others, so the mix is not that of the screen.
What follows are molecules tested against human ether-à-go-go-related gene (hERG) potassium channel (human, UniProt Q12809) (assay: primary screen, population patch clamp on CHO cells stably expressing hERG; higher = less effect of the substance).
Chain of human ether-à-go-go-related gene (hERG) potassium channel (Q12809 whole entry, looked up): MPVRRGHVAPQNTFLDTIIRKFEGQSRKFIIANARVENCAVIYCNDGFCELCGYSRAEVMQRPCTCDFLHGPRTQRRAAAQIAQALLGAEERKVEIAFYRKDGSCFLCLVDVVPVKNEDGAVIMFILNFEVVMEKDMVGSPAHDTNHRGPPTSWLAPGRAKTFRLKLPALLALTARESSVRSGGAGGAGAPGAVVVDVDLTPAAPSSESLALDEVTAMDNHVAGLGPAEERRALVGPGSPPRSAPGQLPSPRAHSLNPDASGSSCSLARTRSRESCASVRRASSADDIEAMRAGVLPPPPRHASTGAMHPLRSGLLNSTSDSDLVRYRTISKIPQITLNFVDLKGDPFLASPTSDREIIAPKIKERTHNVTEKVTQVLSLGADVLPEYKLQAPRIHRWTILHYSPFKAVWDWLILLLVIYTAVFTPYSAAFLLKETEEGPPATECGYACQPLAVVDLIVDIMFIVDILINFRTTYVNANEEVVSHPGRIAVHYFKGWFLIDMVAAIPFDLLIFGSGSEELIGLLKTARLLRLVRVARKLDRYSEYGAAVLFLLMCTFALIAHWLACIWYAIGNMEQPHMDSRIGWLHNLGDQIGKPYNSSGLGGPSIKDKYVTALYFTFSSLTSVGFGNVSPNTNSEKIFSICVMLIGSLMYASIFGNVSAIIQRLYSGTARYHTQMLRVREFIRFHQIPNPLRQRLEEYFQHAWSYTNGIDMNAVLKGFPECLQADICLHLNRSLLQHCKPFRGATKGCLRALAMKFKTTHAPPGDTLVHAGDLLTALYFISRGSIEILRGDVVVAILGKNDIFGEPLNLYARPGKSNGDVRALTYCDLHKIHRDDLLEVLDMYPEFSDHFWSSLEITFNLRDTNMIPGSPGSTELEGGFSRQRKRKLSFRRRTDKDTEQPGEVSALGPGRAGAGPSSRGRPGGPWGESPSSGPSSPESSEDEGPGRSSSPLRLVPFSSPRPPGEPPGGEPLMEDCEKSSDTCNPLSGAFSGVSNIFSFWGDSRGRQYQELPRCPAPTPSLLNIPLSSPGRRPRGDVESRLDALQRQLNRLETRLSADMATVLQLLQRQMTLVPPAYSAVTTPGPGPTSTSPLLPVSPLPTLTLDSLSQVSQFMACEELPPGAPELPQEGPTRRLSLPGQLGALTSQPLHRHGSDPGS
With `C/[N+]([O-])=C\c1coc2ccccc2c1=O` the “hERG current change (%, negative = inhibition) at 10uM” value was -1.4%.
For `COc1ccc(N2CC(NC(=O)N3CCN(C(=O)c4ccco4)CC3)CC2=O)cc1OC` (centres unmarked), the “hERG current change (%, negative = inhibition) at 10uM” value was 5.5%.
`COc1ccc(CN2CCN(C(=O)c3cccs3)CC2)c(OC)c1OC` was tested, and the “hERG current change (%, negative = inhibition) at 10uM” value was -6.53%.
`CC(CN1CCC(n2nccc2NC(=O)c2ccccc2Cl)CC1)c1ccccc1` (centres unmarked) was tested, and the “hERG current change (%, negative = inhibition) at 10uM” value was -68.9%.
With `COc1ccc(C(CNC(=O)c2ccc(Cl)c(NC(=O)c3cccs3)c2)N2CCCC2)cc1` (centres unmarked) the “hERG current change (%, negative = inhibition) at 10uM” value was -70.9%.
`COC(=O)[C@@]12CCCN1[C@H](c1ccc(-c3ccc(OC)cc3)c(OC)c1)[C@@H]1C(=O)N(C)C(=O)[C@@H]12.O=C(O)C(F)(F)F` was tested, and the “hERG current change (%, negative = inhibition) at 10uM” value was -9.37%.
For `O=C(Nc1ccc(F)cc1F)c1ccc2c(c1)OCCO2`, the “hERG current change (%, negative = inhibition) at 10uM” value was 15.4%.
With `C=CCN(CC=C)C(=S)Nc1ccc(OC)c(OC)c1` the “hERG current change (%, negative = inhibition) at 10uM” value was 10.3%.
In the case of `CCC/C(O)=C1\C(=O)CC(C)(C)CC1=Nc1ccccc1OC`, the “hERG current change (%, negative = inhibition) at 10uM” value is reported as -13.4%.
For `CC(C)NS(=O)(=O)c1ccc(NC(=O)C(C)OC(=O)CCC2CCCC2)cc1` (centres unmarked), the “hERG current change (%, negative = inhibition) at 10uM” value was 7.06%.
`NNC(=O)COc1ccc(F)cc1` was tested, and the “hERG current change (%, negative = inhibition) at 10uM” value was 9.33%.
For `Cc1ccc(NS(=O)(=O)c2ccc(-n3cccn3)cc2)c(C)c1`, the “hERG current change (%, negative = inhibition) at 10uM” value was 22.8%.
With `COc1ccc(C(=O)NC(=S)N2CCN(c3ccccc3OC)CC2)cc1` the “hERG current change (%, negative = inhibition) at 10uM” value was -21.6%.
With `CCOCCCn1c(SCC(=O)Nc2cc(OC)ccc2OC)nc2ccccc2c1=O` the “hERG current change (%, negative = inhibition) at 10uM” value was -55.7%.
For `OC(C#CCCN1CCCCC1)(c1ccccc1)c1ccccc1`, the “hERG current change (%, negative = inhibition) at 10uM” value was -53.8%.
`CCN(CC)C1=CC(=[N+]2CCCC2)CC(C)(C)C1.[I-]` was tested, and the “hERG current change (%, negative = inhibition) at 10uM” value was -4.08%.
For `COc1ccc(NC(=O)c2cn(CCC#N)nc2-c2cccs2)cc1`, the “hERG current change (%, negative = inhibition) at 10uM” value was -11.3%.
With `CCOC(=O)C1=C(C)N(CC)C(=S)NC1c1ccc(Cl)cc1` (centres unmarked) the “hERG current change (%, negative = inhibition) at 10uM” value was -9.13%.
For `Cc1cc(Cl)ccc1C(=O)C1CCCN(C(=O)c2snnc2C)C1` (centres unmarked), the “hERG current change (%, negative = inhibition) at 10uM” value was -56.1%.
`CN1C(=O)/C(=C/c2ccc(C(F)(F)F)cc2)Sc2ccc(C(=O)N3CCN(c4ccccn4)CC3)cc21` was tested, and the “hERG current change (%, negative = inhibition) at 10uM” value was 5.11%.
`CCNC(=O)COc1ccc(/C=C2\COc3ccccc3C2=O)cc1OC` was tested, and the “hERG current change (%, negative = inhibition) at 10uM” value was -71.8%.
`COc1ccc(Cn2c(=O)[nH]c3cc(OC)c(OC)cc3c2=O)cc1` was tested, and the “hERG current change (%, negative = inhibition) at 10uM” value was 7.17%.
In the case of `O=S(=O)(NC1=NCCCCCC1)c1cccs1`, the “hERG current change (%, negative = inhibition) at 10uM” value is reported as 3.19%.
In the case of `COC(=O)C1=C(C)NC(=S)N(C(C)=O)C1c1ccccc1` (centres unmarked), the “hERG current change (%, negative = inhibition) at 10uM” value is reported as -8.87%.
`C/C=C/c1ccc(OCCCCN2CC(C)CC(C)C2)c(OC)c1.O=C(O)C(=O)O` (centres unmarked) was tested, and the “hERG current change (%, negative = inhibition) at 10uM” value was -81.6%.
With `Cc1[nH]c(C)c(S(=O)(=O)N(C)Cc2ccccc2)c1C(=O)N1CCCC1` the “hERG current change (%, negative = inhibition) at 10uM” value was 15.2%.
In the case of `Cc1ccc(NC(=O)Nc2cc(Cl)ccc2C2COC(=O)C2=N)cc1` (centres unmarked), the “hERG current change (%, negative = inhibition) at 10uM” value is reported as 27.9%.
`O=C(CSc1nnc(-c2cnccn2)n1Cc1ccco1)c1ccc2ccccc2c1` was tested, and the “hERG current change (%, negative = inhibition) at 10uM” value was -15.4%.
With `CCCCCC(=O)N1CCN(S(=O)(=O)c2ccc3c(c2)OCCCO3)CC1` the “hERG current change (%, negative = inhibition) at 10uM” value was -18.7%.
`CCOC(=O)c1ccc(NC(=O)C2CC(=O)N(c3ccc4c(c3)OCCO4)C2)cc1` (centres unmarked) was tested, and the “hERG current change (%, negative = inhibition) at 10uM” value was 10.7%.
For `Cc1ccccc1OCCCCCCN1CCNCC1.O=C(O)C(=O)O`, the “hERG current change (%, negative = inhibition) at 10uM” value was -1.56%.
In the case of `O=C(O)COc1ccccc1/C=N/NC(=O)c1ccc2c(c1)OCCO2`, the “hERG current change (%, negative = inhibition) at 10uM” value is reported as -2.93%.
`Cc1ccc(C(CNC(=O)c2ccco2)N2CCN(C)CC2)cc1` (centres unmarked) was tested, and the “hERG current change (%, negative = inhibition) at 10uM” value was -11.1%.
For `Cc1cccc(NC(=O)CSCC(=O)Nc2cc(Cl)ccc2N2CCN(C)CC2)c1`, the “hERG current change (%, negative = inhibition) at 10uM” value was -72.8%.
With `CCC(C(=O)NC1CCCCCC1)n1nc(C)c2c(C)n(-c3ccccc3)nc2c1=O` (centres unmarked) the “hERG current change (%, negative = inhibition) at 10uM” value was -23.4%.
In the case of `COc1ccc(CCN(Cc2cc3ccc(C)cc3[nH]c2=O)C(C)=O)cc1OC`, the “hERG current change (%, negative = inhibition) at 10uM” value is reported as -65.1%.
For `COc1cc(/C=C/C(=O)OCC(=O)NCc2ccco2)ccc1O`, the “hERG current change (%, negative = inhibition) at 10uM” value was 3.65%.
For `O=C1CC(=O)Nc2cc(S(=O)(=O)N3CCN(c4ccc([N+](=O)[O-])cc4)CC3)ccc2N1`, the “hERG current change (%, negative = inhibition) at 10uM” value was -66.8%.
For `O=C(NCCc1c[nH]c2ccccc12)C1CCN(S(=O)(=O)c2ccccc2)CC1`, the “hERG current change (%, negative = inhibition) at 10uM” value was -17.1%.
`Cc1cc(NC(=O)CCN2CC(C)OC(C)C2)ccc1Br.Cl` (centres unmarked) was tested, and the “hERG current change (%, negative = inhibition) at 10uM” value was -7.73%.
In the case of `CCCn1c(N)c(C(=O)CN(C)CC(=O)Nc2ccccc2CC)c(=O)[nH]c1=O`, the “hERG current change (%, negative = inhibition) at 10uM” value is reported as -42%.
With `COc1cccc(C(=O)NCC2CCCN2S(=O)(=O)c2ccccc2)c1` (centres unmarked) the “hERG current change (%, negative = inhibition) at 10uM” value was 2.72%.
With `CC1CCCCN1CC(=O)Nc1ccc(N2CCCCCC2)cc1.O=C(O)C(=O)O` (centres unmarked) the “hERG current change (%, negative = inhibition) at 10uM” value was -13.2%.
`S=c1[nH]nc(-c2cccs2)n1Cc1ccccc1` was tested, and the “hERG current change (%, negative = inhibition) at 10uM” value was 9%.
In the case of `COc1ccc(NC(=O)c2ccccc2OCc2c(C)noc2C)cc1OC`, the “hERG current change (%, negative = inhibition) at 10uM” value is reported as -37.5%.
`Cc1ccc(S(=O)(=O)N(Cc2cccc(Cl)c2)C(=O)N2CCN(C)CC2)cc1` was tested, and the “hERG current change (%, negative = inhibition) at 10uM” value was 9.85%.
For `CCN1CCN(S(=O)(=O)c2ccc(Cl)c(C(=O)N(C)Cc3cccs3)c2)CC1`, the “hERG current change (%, negative = inhibition) at 10uM” value was -14.6%.
For `CCCC(=O)Nc1cccc(NC(=O)c2ccc3c(c2)OCCO3)c1`, the “hERG current change (%, negative = inhibition) at 10uM” value was 5.87%.
With `COc1cc(CN2CCCC(N3CCN(c4ccccc4C)CC3)C2)ccc1O` (centres unmarked) the “hERG current change (%, negative = inhibition) at 10uM” value was -27%.
In the case of `COC(=O)c1ccc(NC(=O)Cn2cnc3c(nnn3-c3cccc(OC)c3)c2=O)cc1`, the “hERG current change (%, negative = inhibition) at 10uM” value is reported as 3.08%.
`CC(C)NC(=O)CN1CCN(Cc2nc(-c3cccs3)no2)CC1` was tested, and the “hERG current change (%, negative = inhibition) at 10uM” value was 19.9%.
With `CCNC(=S)NC1CC2CCCC(C1)N2Cc1ccc(C)cc1` (centres unmarked) the “hERG current change (%, negative = inhibition) at 10uM” value was -48.1%.
In the case of `COc1ccccc1-n1cc([C@@H]2C[C@H]3CN(c4ccccc4)C(=O)[C@]34CCCN24)cn1`, the “hERG current change (%, negative = inhibition) at 10uM” value is reported as -17.1%.
`Cc1[nH]nc(-c2ccc(OCc3cnn(-c4ccccc4)c3)cc2O)c1Oc1ccc(F)cc1` was tested, and the “hERG current change (%, negative = inhibition) at 10uM” value was 22.6%.
For `O=C(CN1CCN(c2ccccn2)CC1)Nc1ccc(F)c(F)c1`, the “hERG current change (%, negative = inhibition) at 10uM” value was -27.6%.
In the case of `CSc1ccc(Cl)c(C(=O)OCC(=O)NCC(C)C)c1`, the “hERG current change (%, negative = inhibition) at 10uM” value is reported as -21%.

From article PMC4336329 (PLoS ONE, 2015)
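Also: peak tail current of the secondary pulse compared with the same well before compound.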
